# Assay results taken from PubChem BioAssay.
# The source made the active and inactive calls. Cut-off read from the data, not from the text of the source, unless noted: active = inhibition above about 36%; inactive = the rest.
# Columns and labels:
# [1] = system: transactivating tegument protein VP16 (Human herpesvirus 1); assay: VP16 transactivation reporter inhibitors, counter-screen for SRC2 inhibitor project, cell-based, luminescence, single concentration (AID 652007); conditions: cell-based VP16 transactivation luciferase reporter, at 8.9 µM, active compounds read high
# [2] = molecular target: Nuclear receptor coactivator 2 (Homo sapiens) (UniProt Q15596); assay: SRC2 coactivator transcriptional activity inhibitors, confirmation, cell-based, luminescence, HEK293, triplicate (AID 652008;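 active = mean inhibition above 46.5%, the solvent-only control mean plus 3 SD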;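 note: 0% = DMSO-treated cells and 100% = Gossypol at 36 µM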); conditions: HEK293 GAL4-SRC2 luciferase reporter, at 8.9 µM, active compounds read high
# Nuclear receptor coactivator 2 (Homo sapiens), sequence (Q15596 whole entry, looked up, the tested form may be a part): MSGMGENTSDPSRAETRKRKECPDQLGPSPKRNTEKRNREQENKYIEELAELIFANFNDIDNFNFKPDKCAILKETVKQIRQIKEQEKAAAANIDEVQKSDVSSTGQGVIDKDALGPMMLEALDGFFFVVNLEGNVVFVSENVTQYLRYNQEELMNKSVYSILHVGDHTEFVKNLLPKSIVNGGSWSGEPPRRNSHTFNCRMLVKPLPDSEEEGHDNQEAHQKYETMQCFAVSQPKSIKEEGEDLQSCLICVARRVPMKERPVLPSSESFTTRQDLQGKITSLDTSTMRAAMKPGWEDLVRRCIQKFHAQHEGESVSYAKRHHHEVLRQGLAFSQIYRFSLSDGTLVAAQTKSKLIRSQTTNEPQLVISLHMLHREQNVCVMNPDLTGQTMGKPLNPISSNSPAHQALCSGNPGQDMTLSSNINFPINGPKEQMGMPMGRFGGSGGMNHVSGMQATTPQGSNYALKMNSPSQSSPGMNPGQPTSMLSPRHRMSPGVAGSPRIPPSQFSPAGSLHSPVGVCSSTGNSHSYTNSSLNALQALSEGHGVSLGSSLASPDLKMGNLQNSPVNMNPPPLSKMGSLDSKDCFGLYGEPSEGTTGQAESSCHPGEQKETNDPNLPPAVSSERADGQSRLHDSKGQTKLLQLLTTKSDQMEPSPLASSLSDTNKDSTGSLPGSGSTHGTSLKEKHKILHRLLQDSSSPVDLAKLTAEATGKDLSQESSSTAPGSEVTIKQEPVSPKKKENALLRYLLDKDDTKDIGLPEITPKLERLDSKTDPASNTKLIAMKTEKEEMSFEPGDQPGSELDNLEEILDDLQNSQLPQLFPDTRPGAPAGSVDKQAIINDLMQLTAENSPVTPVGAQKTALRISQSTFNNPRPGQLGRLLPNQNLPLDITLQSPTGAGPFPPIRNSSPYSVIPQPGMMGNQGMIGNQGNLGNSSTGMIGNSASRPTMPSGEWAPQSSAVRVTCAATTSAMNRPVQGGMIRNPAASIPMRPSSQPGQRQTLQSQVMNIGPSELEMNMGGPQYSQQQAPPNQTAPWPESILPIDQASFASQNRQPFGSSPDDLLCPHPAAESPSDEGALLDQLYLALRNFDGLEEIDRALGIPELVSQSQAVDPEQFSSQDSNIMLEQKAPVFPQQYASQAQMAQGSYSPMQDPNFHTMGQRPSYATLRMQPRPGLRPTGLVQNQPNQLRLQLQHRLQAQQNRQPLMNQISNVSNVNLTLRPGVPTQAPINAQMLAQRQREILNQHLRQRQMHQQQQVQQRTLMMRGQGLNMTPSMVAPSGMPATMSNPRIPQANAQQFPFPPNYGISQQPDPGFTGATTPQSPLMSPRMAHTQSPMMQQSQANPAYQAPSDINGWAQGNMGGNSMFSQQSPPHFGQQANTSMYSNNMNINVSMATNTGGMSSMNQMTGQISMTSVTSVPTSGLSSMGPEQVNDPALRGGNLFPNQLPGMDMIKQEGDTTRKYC
Compound,inhibition [1],inhibition [2]
CCC/C(C#Cc1cc(OC)cc(OC)c1)=C1/c2ccccc2C(=O)N1c1ccccc1,3.37% (inactive),-4.64% (inactive)
COc1ccc(/C=C2\SC(=S)N(CCC(=O)N3CCCCC3CCO)C2=O)cc1 (stereo not given),1.26% (inactive),26.7% (inactive)
Cc1ccc(S(=O)(=O)NNC(=O)c2sc(=S)n(C)c2C)cc1,-4.43% (inactive),-17.1% (inactive)
COc1cc2[nH]c3c(=O)n4c(nc3c2cc1OC)SCCC4,-66.2% (inactive),13.4% (inactive)
O=C(CCCN1C(=O)/C(=C/c2ccccc2Cl)SC1=S)NNC(=O)c1cccnc1,34.3% (inactive),29.9% (inactive)
CCOc1ccc(NC(=O)CN(C)C(=O)c2cn(-c3ccccc3)nc2-c2cccs2)cc1OCC,-4.29% (inactive),16% (inactive)
CCOc1cc(/C=C/C(=O)c2ccc3c(c2)OCCO3)ccc1OCC(=O)N(C)C,2.55% (inactive),16.2% (inactive)
COc1ccc(CN2CCC(C(=O)Nc3ccc(Oc4ccccc4)nc3)CC2)cc1F,16.9% (inactive),28.5% (inactive)
CC(=O)N1CCOc2ccc(S(=O)(=O)NCC3CCC(C(=O)Nc4ccc(C)cn4)CC3)cc21 (stereo not given),14.8% (inactive),15.4% (inactive)
CCC(=O)N1N=C(c2cccs2)CC1c1ccc(C)cc1 (stereo not given),-15.8% (inactive),-13.8% (inactive)
CN(Cc1ccc(Cl)cc1)C(=O)CCl,29.1% (inactive),25.3% (inactive)
O=C(CNC(=O)c1ccc2c(c1)OCO2)Nc1cccc(Br)c1,-13.8% (inactive),-16.3% (inactive)
COCc1ccc(C(=O)N2CCC(CCC(=O)Nc3cccc(C)c3)CC2)s1,27.4% (inactive),46.9% (active)
C=CCN=C1NN=C(c2cc(C)n(CCOC)c2C)CS1,69.5% (active),86% (active)
CCN(CC)C(=O)C1CCCN(c2ncnc3c2cnn3-c2ccc(Cl)cc2)C1 (stereo not given),-32.6% (inactive),58.8% (active)
